Many of the other results were omitted from the sample, so hits are more common in it than they were.
SARS PLP yeast: qHTS of Yeast-based Assay for SARS-CoV PLP; S. cerevisiae expressing SARS-CoV PLpro, growth rescue; Potency, µM (titrated, usually from 32.9 µM), usual class: activators; 0.19% of 330,000 active; AID 485353, 2010; calls by dose curve; note: nearly all actives have a fitted effect of over 55% in size
AmpC detergent: qHTS Inhibitors of AmpC Beta-Lactamase (assay with detergent). P00811. AmpC hydrolysis of nitrocefin, absorbance 480 nm, 0.01% Triton. Potency, µM (highest dose often 114 µM), actives largely listed as inhibitors. 0.041% of 370,000 active; note: nearly all actives have a fitted effect of over 25% in size
Target sequence (P00811 whole entry, looked up): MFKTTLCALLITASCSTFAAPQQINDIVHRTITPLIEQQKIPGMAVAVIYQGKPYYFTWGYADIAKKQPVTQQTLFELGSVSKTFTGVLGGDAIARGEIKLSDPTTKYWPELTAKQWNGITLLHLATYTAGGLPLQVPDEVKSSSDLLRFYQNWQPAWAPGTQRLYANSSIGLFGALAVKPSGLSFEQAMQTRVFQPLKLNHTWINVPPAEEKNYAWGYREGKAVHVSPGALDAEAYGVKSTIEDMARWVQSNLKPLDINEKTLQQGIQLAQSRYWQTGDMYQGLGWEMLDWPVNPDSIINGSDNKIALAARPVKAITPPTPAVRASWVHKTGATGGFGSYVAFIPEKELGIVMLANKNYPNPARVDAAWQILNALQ
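20 mM phosphate pH 7.0 + 0.01% (detergent screen) or 0.0001% Triton X-100; 5.3 nM AmpC reagent; cpd preinc 15 min RT; nitrocefin (800 uM stock) to start; A480 q20 s × 4 min; Activity was normalised to no-enzyme and no-compound control wells.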
AMA1 RON2 block: qHTS for Inhibitors of AMA1-RON; Towards Development of Antimalarial Drug Lead: Primary Screen. Plasmodium falciparum AMA1 (3D7) - RON2 peptide interaction. AlphaScreen AMA1-biotinylated RON2 peptide binding. Potency, µM (titrated, usually from 58.2 µM), actives largely listed as inhibitors. 0.2% of 360,000 active. AID 720542, 2013; note: nearly all actives have a fitted effect of over 45% in size
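AMA1 (3D7) with his tag at 25 nM final met compounds first, then biotinylated RON2 peptide at 25 nM; detection used donor plus acceptor beads, 10 µg/mL apiece, read by AlphaScreen after 30 min at room temperature.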
AmpC no deterg: qHTS Inhibitors of AmpC Beta-Lactamase (assay without detergent). P00811. AmpC nitrocefin hydrolysis, absorbance 480 nm, 0.0001% Triton. Potency, µM (doses to about 57.1 µM), most hits filed as inhibitors. 0.52% of 330,000 active; note: nearly all actives have a fitted effect of over 20% in size
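AmpC (5.3 nM in the dispensed reagent) in 20 mM phosphate pH 7.0 with 0.01% (detergent screen) or 0.0001% Triton X-100 was preincubated with compounds for 15 min at room temperature. Nitrocefin was then added from an 800 uM solution, and hydrolysis was followed at 480 nm.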
Shiga toxin inh: A qHTS for Small Molecule Inhibitors of Shiga Toxin; 9.2% of 290,000 active; Vero cells, Shiga toxin protein synthesis inhibition reporter; inhibition, % at 38.7 µM; AID 2315, 2010; in the data active = inhibition mostly above about 28%, no sharp cut-off; inactive = mostly below about 43%
CHX counter: Cycloheximide Counterscreen for Small Molecule Inhibitors of Shiga Toxin | cell reporter, cycloheximide protein synthesis inhibition counterscreen | max response, % | 12% of 300,000 active | AID 2314, 2010; in the data active = max response mostly above about 13%, no sharp cut-off; inactive = mostly below about 14%; note: read at 38.3 µM for the half of the compounds with a filed dose
A number is an active result; n = inactive; u = inconclusive; x = not tested or not shown; [ ] = another dose, or the depositor's remark. Unless noted, calls come from the whole dose curve; as a rule, active = well fitted curve in the direction sought with a large enough effect; inconclusive = small, poorly fitted or top-dose-only effect, or another doubt; inactive = no such curve, though single readings can be large; an effect the other way counts as inactive or inconclusive.

SMILES	SARS PLP yeast	AmpC detergent	AMA1 RON2 block	AmpC no deterg	Shiga toxin inh	CHX counter
COCCn1c(SCc2nc3ccccc3s2)nc2ccccc21	n	u	n	n	147	37
COc1ccc(NC(=O)Cc2noc3ccc(C)cc23)cc1Cl	x	n	x	x	x	x
CCOC(=O)C1=C(C)n2c(s/c(=C3\C(=O)Nc4ccccc43)c2=O)=NC1c1ccc(OC)cc1 (centres undefined)	n	n	n[2.32 µM]	n	n	n
CC(=O)Nc1ccc(NC(=O)Oc2ccccc2)cc1	n	n	n	n	n	n
CN(C)/C=C/C(=O)c1ccc(S(=O)c2ccccc2)cc1 (centres undefined)	n	n	n	n	n	n
O=C(CNc1ccccc1N1CCCC1=O)Nc1cc(C(F)(F)F)ccc1-n1cncn1	n	u	n	n	x	x
CC(C)CCNC(=S)Nc1ccc2nc3n(c(=O)c2c1)CCCCC3	n	n	n	n	27	n
O=C(Nc1nc2c(s1)CN(Cc1ccccc1)CC2)c1c(F)cccc1F	n	n	n	n	41.9	30.5
Cc1csc(CNc2ncnc3ccc(-c4ccccc4Cl)cc23)c1	n	u	x	n	x	x
S=C=Nc1ccccn1	n	n	n	n	n	27
Cc1c(C2Nc3ccccc3C(=O)N2O)cnn1C (centres undefined)	n	n	n	n	n	16.7
Cn1nc(C(=O)Nc2nc3ccccc3[nH]2)c2ccccc2c1=O	n	n	n	n	n	29
COC(=O)[C@H](NCc1ccc(OC)c(B(O)O)c1)C(C)C	x	x	n	x	x	x
Cc1cccc(N2C(=O)CC(N(C(=O)c3ccco3)c3cccc(C)c3)C2=O)c1 (centres undefined)	n	n	n	n	n	n
Fc1cccc(/C=N/Nc2ccc3ccccc3n2)c1	n	u	n	n	n	21
N#Cc1ccc(CSc2nnc(NC(=O)c3ccc(=O)[nH]c3)s2)cc1	n	n	n	n	n	n
Cc1ccc(C)c(NC(=O)C2COc3ccccc3O2)c1 (centres undefined)	n	u	n	n	n	13.7
CCc1ccc(OCC2Cn3c(nc4c3c(=O)[nH]c(=O)n4C)O2)cc1 (centres undefined)	n	u	n	n	n	n
CC(Sc1nnnn1C)C(=O)Nc1ccc(Oc2ccccc2)cc1 (centres undefined)	n	n	n	n	n	n
Cc1cccc(NC(=O)c2cnc3sccn3c2=O)n1	x	x	n	x	x	x
O=C(O)CSC(=S)N1CCCCC1	n	n	n	n	n	n
Cc1ccc(NC(=O)C(NC2CCCC2)c2ccccc2)cc1Cl (centres undefined)	n	n	n	n	n	n
Cc1cc(NC(=O)c2cc(C3CC3)on2)no1	n	n	n	n	73.0	40.5
CCN1CCN(c2ccc(NC(=O)c3cccnc3)cc2Cl)CC1	n	n	n	n	n	11
S=C(NCc1ccco1)Nc1cc(-c2ccccc2)[nH]n1	n	n	n	15.8µM	98.0	28.3
SMILES	SARS PLP yeast	AmpC detergent	AMA1 RON2 block	AmpC no deterg	Shiga toxin inh	CHX counter
COc1cc(NC(=O)C(C)C)ccc1NC(=O)c1cc2ccccc2o1	n	n	n	n	40	24
N=C(N)SCc1nc2ccccc2c(=O)n1-c1ccccc1	n	n	n	n	68	45
CC(C)CCN1CC(=O)N2Cc3[nH]c4ccccc4c3C[C@H]2C1=O	n	u	n	n	n	n
O=C(Cn1ccc([N+](=O)[O-])n1)NCCc1c[nH]c2ccccc12	n	n	n	n	92.4	58.5
CC1CCC2(CC1)NC(=O)N(Cc1cc(=O)n3ccsc3n1)C2=O (centres undefined)	n	n	n	n	n	n
COC(=O)c1ccc(NC(=O)c2ccc(CN3CCOCC3)cc2)cc1	n	n	n	n	n	n
CC(C)NS(=O)(=O)c1ccc(NC(=O)Cc2cccs2)cc1	n	u	n[2.32 µM]	n	40	24
COc1ccccc1C/C(N)=N/OC(=O)COc1cccc(C)c1C	n	n	n	n	n	n
O=C(N/N=C/c1ccccc1F)C(=O)N1CCCCCC1	n	n	n	n	34	24
O=C(Oc1oc(-c2ccco2)nc1C=Nc1ccccc1)c1ccco1	n	n	n	n	39.1	15.8

High-throughput results (PubChem)
